Rows were chosen to be rich in hits. Some 2.3% of all compounds tested hit in one or more screens of this group.
PTHR1 ag = activates the human parathyroid hormone receptor PTHR1 | HEK293 GP2 PTHR1 cells, GloSensor cAMP luminescence, 1 h | Potency, µM (titrated, usually from 115 µM), hits mostly activators | 410,000 compounds, 0.075% hits | AID 743266; further: nearly all actives have a fitted effect of over 55% in size
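HEK-293-derived GP2 cells expressing PTHR1 and a GloSensor cAMP reporter, 3,000/well, plated overnight, given luciferin plus IBMX (each 0.5 mM as added) for 1 h at 37 °C, then compound for 1 h at 37 °C. Luminescence was read after 15 min at room temperature.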
12-LOX inh = blocks human arachidonate 12S-lipoxygenase; P18054; Potency, µM (doses to about 108 µM), usual class: inhibitors; purified 12hLO, xylenol orange hydroperoxide absorbance; 580,000 compounds, 1.1% hits
Target sequence (P18054 whole entry, looked up): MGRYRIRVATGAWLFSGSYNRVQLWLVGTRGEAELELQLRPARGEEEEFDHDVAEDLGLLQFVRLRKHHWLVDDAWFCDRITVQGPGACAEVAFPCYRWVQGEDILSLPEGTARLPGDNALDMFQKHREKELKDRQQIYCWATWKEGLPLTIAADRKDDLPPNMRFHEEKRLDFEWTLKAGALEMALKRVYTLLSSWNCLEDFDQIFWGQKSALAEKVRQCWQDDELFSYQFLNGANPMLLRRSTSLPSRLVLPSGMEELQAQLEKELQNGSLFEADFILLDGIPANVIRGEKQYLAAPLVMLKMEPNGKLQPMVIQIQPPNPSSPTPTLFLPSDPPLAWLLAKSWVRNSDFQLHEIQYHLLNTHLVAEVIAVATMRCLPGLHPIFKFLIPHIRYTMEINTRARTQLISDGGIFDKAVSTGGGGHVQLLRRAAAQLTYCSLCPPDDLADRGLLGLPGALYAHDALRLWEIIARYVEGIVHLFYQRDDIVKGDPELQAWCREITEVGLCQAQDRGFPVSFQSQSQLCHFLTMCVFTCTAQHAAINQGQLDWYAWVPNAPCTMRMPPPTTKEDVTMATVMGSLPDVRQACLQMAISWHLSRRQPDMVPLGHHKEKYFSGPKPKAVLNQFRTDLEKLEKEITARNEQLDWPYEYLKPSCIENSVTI
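Hydroperoxide product was detected by ferrous iron/xylenol orange as the 573 to 405 nm absorbance ratio. Arachidonic acid at 40 uM (final) was turned over for 30 min at room temperature by 150 nM human 12hLO, pH 7.0 Hepes buffer, after 15 min compound preincubation.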
GLS inhibitor = blocks human kidney-isoform glutaminase activity | Potency, µM (doses to about 45.5 µM), usual class: inhibitors | 410,000 compounds, 0.21% hits | GLS enzymatic activity, qHTS titration | AID 624170 | O94925
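Glutamate formation by hKGA was monitored fluorometrically using coupled glutamate oxidase, HRP and Amplex Red. Substrate was added as 1 mM L-glutamine solution; incubation was 30 min at RT after an initial read.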
GLP1R ag = GLP-1 receptor (human) agonism. 380,000 compounds, 0.007% hits. P43220. Potency, µM (series often up to 45.6 µM), most hits filed as activators. HEK293 GLP-1R CRE-luciferase, luminescence, 4-6 h; cells express a hypersensitive GLP-1R form. AID 624172
Glioma ERSR ind = induces the endoplasmic reticulum stress response in human glioma cells; Potency, µM, hits mostly activators; AID 602332; 420,000 compounds, 0.02% hits; U87-MG GRP78 promoter luciferase reporter, 16 h; further: series mostly up to about 76 µM; nearly all actives have a fitted effect of over 35% in size
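Stably transfected U87-MG glioma cells carrying a GRP78-based luciferase sensor; 16 h compound incubation. Luminescence end-point read 10 min after Bright-Glo addition at room temperature.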
GLP1R inv ag = acts as inverse agonist at human GLP-1 receptor; Potency, µM (titrated, usually from 38.3 µM), actives largely listed as inhibitors; P43220; HEK293 GLP-1R CRE-luciferase, luminescence, 24 h; GLP-1R form is constitutively active; 410,000 compounds, 1.6% hits; further: nearly all actives have a fitted effect of over 55% in size
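HEK293 cells stably co-expressing a cAMP-responsive luciferase reporter and constitutively active GLP-1R were seeded, incubated 12 h, then exposed to compounds for 24 h at 37 C. Luminescence was read 12 min after detection reagent; inverse agonists lower signal.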
A number is an active result; 0 = inactive; ? = inconclusive; - = no result given. The call rests on the fitted dose curve; in most records, active means well fitted curve in the direction sought with a large enough effect; inconclusive means small, poorly fitted or top-dose-only effect, or another doubt; inactive means no such curve, though single readings can be large; an effect the other way counts as inactive or inconclusive.

SMILES	PTHR1 ag	12-LOX inh	GLS inhibitor	GLP1R ag	Glioma ERSR ind	GLP1R inv ag
CCN1CCCC1CNC(=O)c1c(C)nn(-c2ccc(F)cc2)c1-n1cccc1 (stereo unspecified)	-	0	-	-	-	-
CCOC(=O)c1ccc(NC(=O)CSc2ncnc3c(-c4ccccc4)c[nH]c23)cc1	-	0	-	-	-	-
Clc1ccc(CN2CCCCCCC2)cc1	0	?	0	0	0	0
O=C(CCc1cn(Cc2ccccc2Cl)c2ccccc12)NC1CCCCC1	0	0	0	-	0	10µM
Nc1nc2c(s1)C(c1ccc(F)cc1F)CC(=O)N2 (stereo unspecified)	-	12.6µM	-	-	-	-
CN(Cc1ccccc1F)C(=O)COC(=O)CCN=C1NS(=O)(=O)c2ccccc21	-	0	-	-	-	-
Cc1nc2cc(NC(=O)c3cccc(S(=O)(=O)Nc4cccc(Cl)c4)c3)ccc2o1	-	0	-	-	-	-
COc1ccc(C2=NNC(=O)CC2)cc1	0	0	0	0	0	0
Cc1ccc(S(=O)(=O)NNC(=O)C(=O)NNS(=O)(=O)c2ccc(C)cc2)cc1	0	0	0	0	0	0
O=c1c2ccccc2sn1-c1cccc(Cl)c1	0	?	7.94µM	0	0	?
c1ccc(Cc2nnc(SCc3nc(-c4cccs4)no3)n2-c2ccccc2)cc1	0	0	0	-	0	?
CCN(CC)C(=O)CSc1nc2ccccc2c(=O)n1-c1cccc(OC)c1	0	0	0	0	0	?
Cc1cccc(-c2noc(-c3cn(CC(=O)NCc4cccs4)c4nc(C)ccc4c3=O)n2)c1	-	0	-	-	-	-
Cc1sc2ncnc(SC(F)F)c2c1C	-	0	-	-	-	-
CN(CC(=O)Nc1cccc(F)c1)Cc1ncc(-c2ccc(F)cc2)o1	-	0	-	-	-	-
CCCCCCCCN1C(=O)[C@H](CC(=O)NCCc2ccccc2OC)C[C@@]2(C(=O)OCC)CCC=C12	0	0	-	-	-	13µM
CN(C)S(=O)(=O)c1cccc(NC(=S)N/N=C/c2ccc(O)c(O)c2O)c1	0	?	7.94µM	0	0	0
CCOc1ccc(N(C)S(=O)(=O)c2cc(-c3cc(C)no3)ccc2CC)cc1	0	0	0	0	0	8.91µM
O=C(CSc1nc(-c2ccccc2)nc2cc(=O)[nH]n12)Nc1ccccc1F	-	0	-	-	-	-
COc1ccc(Cc2c(-c3ccc(Cl)cc3)nc3c(C)cc(Br)cn23)c(C)c1	0	?	0	0	0	?
CCOc1ccc(Nc2nc(N)nc(CCl)n2)cc1	0	0	0	?	0	5µM
COC(=O)c1ccc(OC(=O)/C=C/c2ccc(Br)o2)cc1	-	11µM	-	-	-	-
CC(C)COc1ccc(C(=O)N2CCCCC2CCN2CCCCCC2)cc1 (stereo unspecified)	-	7.1µM	-	-	-	-
CC1=NN2C(=N)/C(=C\c3cc(C)n(Cc4ccccc4)c3C)C(=O)N=C2S1	0	0	0	0	0	0
CSc1nc(=S)c2[nH]c(=S)[nH]c2[nH]1	0	0	0	0	0	0
SMILES	PTHR1 ag	12-LOX inh	GLS inhibitor	GLP1R ag	Glioma ERSR ind	GLP1R inv ag
O=C(Nc1ccc2ccccc2c1)C(c1ccccc1)C1CCCC1 (stereo unspecified)	0	0	0	0	0	5µM
O=C(NCc1ccccc1C(F)(F)F)c1n[nH]c2c1CCCC2	-	0	-	-	-	-
CN(C)/C=C/C(=O)c1ccc(-c2ccc(Cl)cc2Cl)o1	0	1.6µM	0	0	0	0
COc1cc(NC(=O)C2CCN(S(=O)(=O)c3ccc4[nH]c(=O)oc4c3)CC2)cc(OC)c1	0.77µM	0	0	0	0	0
CCCCc1ccc(/C=C(\C#N)C(N)=S)s1	0	39.8µM	0	0	0	?
O=C(COc1ccc([N+](=O)[O-])cc1)Nc1cc(S(=O)(=O)N2CCCCC2)ccc1N1CCCCC1	0	39.8µM	0	0	0	0
O=C(O)Cn1ccc2cc(OCCc3cccc(-c4ccc(F)cc4)c3)cnc21	-	50µM	-	-	-	-
COc1ccc(CN(C)Cc2c(O)ccc3ccccc23)cc1	0	10µM	0	0	0	?
Cc1ccc(/C=C2/Sc3ccc(C(=O)NCc4ccccn4)cc3NC2=O)cc1	0	0	18µM	0	0	0
N#CC1=C(N)Oc2c(oc(CO)cc2=O)C1c1ccccc1[N+](=O)[O-] (stereo unspecified)	0	15.8µM	0	0	0	0
O=[N+]([O-])c1ccc(/C=N/Nc2ccc(C(F)(F)F)cn2)cc1	-	0	-	-	-	-
Cc1ccc(C(C)C)c(OCC(=O)Nc2ccc3c(c2)nc(CCn2nc(C)cc2C)n3C)c1	-	0	-	-	-	-
CCN(CC)CCNc1ccc(CO)c2oc3cc(Cl)ccc3c(=O)c12	0	?	0	0	0	4.47µM
Cc1ccc(NC(=O)CN(C)C(=O)C(C)N2CCCC(C(F)(F)F)C2)cc1 (stereo unspecified)	-	0	-	-	-	-
Cc1cc(Br)cn2c(Cc3ccsc3)c(-c3cccc(Cl)c3)nc12	0	0	0	0	0	?

Assay outcomes from PubChem.
